# In article PMC4336329 (PLoS ONE, 2015):
# Among all 310,000 compounds or so, about 14,000 (4.5%) showed an effect of 50% or more. The effect is printed as a negative number. Shown is part of a subset that was picked to be rich in strong results.
# Molecular target: human ether-à-go-go-related gene (hERG) potassium channel (human, UniProt Q12809)
# Test: primary screen, population patch clamp on CHO cells stably expressing hERG; higher = less effect of the substance
# 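Also: peak tail current of the secondary pulse compared with the same well before compound.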
# Chain of human ether-à-go-go-related gene (hERG) potassium channel (Q12809 whole entry, looked up): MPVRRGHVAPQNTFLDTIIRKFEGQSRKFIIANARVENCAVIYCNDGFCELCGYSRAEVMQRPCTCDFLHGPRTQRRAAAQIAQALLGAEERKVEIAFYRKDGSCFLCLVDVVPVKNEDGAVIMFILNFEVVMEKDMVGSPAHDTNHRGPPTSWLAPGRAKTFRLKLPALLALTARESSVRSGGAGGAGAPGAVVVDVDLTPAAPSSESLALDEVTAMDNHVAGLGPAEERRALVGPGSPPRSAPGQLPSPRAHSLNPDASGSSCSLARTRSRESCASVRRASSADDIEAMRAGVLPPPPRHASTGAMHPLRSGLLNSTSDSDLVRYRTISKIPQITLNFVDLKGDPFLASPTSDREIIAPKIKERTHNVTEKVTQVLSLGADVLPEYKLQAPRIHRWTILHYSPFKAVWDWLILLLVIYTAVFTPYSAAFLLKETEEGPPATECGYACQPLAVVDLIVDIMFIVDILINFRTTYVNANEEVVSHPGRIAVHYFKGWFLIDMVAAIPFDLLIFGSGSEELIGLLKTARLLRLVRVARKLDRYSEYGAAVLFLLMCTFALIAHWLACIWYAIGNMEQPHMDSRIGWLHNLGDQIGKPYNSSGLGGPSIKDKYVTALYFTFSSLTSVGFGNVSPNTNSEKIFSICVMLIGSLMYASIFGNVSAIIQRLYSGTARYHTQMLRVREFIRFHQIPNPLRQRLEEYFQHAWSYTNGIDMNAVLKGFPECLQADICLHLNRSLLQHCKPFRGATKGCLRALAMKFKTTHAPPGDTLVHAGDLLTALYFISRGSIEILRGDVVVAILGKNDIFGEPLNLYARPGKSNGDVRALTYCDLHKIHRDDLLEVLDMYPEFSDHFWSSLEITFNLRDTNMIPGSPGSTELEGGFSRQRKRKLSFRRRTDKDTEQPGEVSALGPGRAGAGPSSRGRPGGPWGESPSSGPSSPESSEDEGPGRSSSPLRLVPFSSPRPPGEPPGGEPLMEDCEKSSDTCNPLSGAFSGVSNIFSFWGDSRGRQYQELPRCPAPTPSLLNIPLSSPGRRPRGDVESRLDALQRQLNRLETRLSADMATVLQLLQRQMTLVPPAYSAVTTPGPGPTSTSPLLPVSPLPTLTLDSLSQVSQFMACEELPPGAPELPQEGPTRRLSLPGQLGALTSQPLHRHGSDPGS
row,SMILES,"hERG current change (%, negative = inhibition) at 10uM [%]"
1,FC(F)(F)c1cnc(Sc2ncn[nH]2)c(Cl)c1,4.22
2,COC(=O)c1c(C(=O)OC)c(-c2ccc(Br)cc2)n2c1CS(=O)C2 (stereo not shown),-1.16
3,CC1(C)Cc2nc3oc4c(N(CCO)Cc5ccccc5)ncnc4c3cc2CO1,-65.6
4,CC(=O)c1cc(CN2CCC(n3nccc3NC(=O)c3ccccc3C)CC2)cs1,-57.8
5,O=C(CN1CCC(n2nnc3cc(F)ccc32)CC1)NCCc1ccccc1,-41.5
6,COc1ccc(C(=O)N/C(=C/c2cccnc2)C(=O)NCc2ccco2)cc1OC,9.12
7,CCC(=O)N1CCc2cc(S(=O)(=O)CCC(=O)N3CCN(c4ccc(F)cc4)CC3)ccc21,-2.82
8,O=C(OCc1ccc(Br)cc1)c1ccncc1,5.25
9,CN(Cc1ccccc1)C(=O)CCC1CCN(C(=O)c2ccccc2C(F)(F)F)CC1,8.38
10,COc1cc2c(cc1OC)C(CC(=O)O)N(C(=O)CC1CCCC1)CC2 (stereo not shown),20.6
11,CC(C)Oc1cccc(C(=O)NC(=S)Nc2ccccc2)c1,-7.26
12,COc1ccc2c(c1)-c1c(ssc1=S)C(C)(C)N2S(=O)(=O)c1ccc(C)cc1,2.55
13,O=S(=O)(NCC(c1cccnc1)N1CCN(c2ccc(F)cc2)CC1)c1cc(F)ccc1F (stereo not shown),-65.8
14,CCOc1ccc(C(C(=O)NC2CCCC2)N(C(=O)c2snc(C(N)=O)c2N)C2CCCC2)cc1 (stereo not shown),-51.1
15,CC(C)c1ccc(NC(=O)[C@@H](C)NC(=O)[C@@H]2Cc3ccccc3CN2)cc1,-29.2
16,O=C(Nc1nccs1)C1CCCN(S(=O)(=O)c2cccc3cccnc23)C1 (stereo not shown),-3.72
17,CC1(c2ccc(Cl)cc2)NC(=O)N(CC(=O)N2CCN(S(=O)(=O)c3ccccc3)CC2)C1=O (stereo not shown),-50
18,O=C1CC(NC(=O)c2ccc(Cl)cc2)C(=O)N1 (stereo not shown),14.8
19,Cc1cccc(C(=O)N2CC3(C)CC2CC(C)(C)C3)c1 (stereo not shown),0.368
20,CN(Cc1ccccc1)C(=O)CCC1CCN(C(=O)CCC(F)(F)F)CC1,-4.45
21,O=C(CSc1nc2ccccc2c(=O)n1Cc1ccco1)Nc1cccc(O)c1,3.9
22,N#CCCN(CCN1CCCC1)S(=O)(=O)c1ccc(-c2ccc([N+](=O)[O-])cc2)cc1,-79.1

row,SMILES,"hERG current change (%, negative = inhibition) at 10uM [%]"
1,O=C(Cc1ccc(F)cc1)N1CCC(CC2CC(c3cccc(Br)c3)=NO2)(C(=O)NCC2CCCCC2)CC1 (stereo not shown),-8.67
2,CN1CCN(CC(=O)Nc2ccc(S(=O)(=O)N(C)C)cc2)CC1.O=C(O)C(=O)O,6.74
3,CCn1c(=O)cc(SCC(=O)N2CCN(C)CC2)c2ccccc21,6.22
4,COC(=O)C1=CO[C@@H](C)[C@H]2CN3CCc4c([nH]c5ccccc45)[C@@H]3C[C@H]12.Cl,-20.2
5,Cc1cc(C(=O)NNC(=S)Nc2cccc(C(F)(F)F)c2)nn1C,30.1
6,CC(C)(C)n1nnnc1C(c1cccs1)N(Cc1cccnc1)Cc1ccccc1Cl (stereo not shown),-11.4
7,Cc1ccc(NC(=O)c2cc(CC(C)C)nc3ccccc23)cc1,11
8,C=CCNC(=O)COC(=O)CCC(=O)c1cccs1,1.42
9,Cc1cc(C)nc(S/C=C/C(=O)c2ccccc2F)n1,5.02
10,CCOC(=O)CC(NCc1ccc(OC)c(OCC)c1)c1ccc(C)cc1.Cl (stereo not shown),-39
11,CC1CC(C)CN(Cc2nc(N)nc(Nc3ccccc3)n2)C1 (stereo not shown),-64.8
12,CSc1ccc(C(=O)C2CCCN(Cc3cnc(SC)nc3)C2)cc1 (stereo not shown),-76.4
13,CC1CCN(c2nc3ccc(C(=O)NCCCN4CCCCC4)cc3s2)CC1,-50
14,Cc1c(C)n(CCCN(C)C)c2ncnc(Nc3ccccc3)c12,-29.3
15,Cc1nc2ccc([N+](=O)[O-])cc2c(=O)n1Cc1ccc(Cl)cc1,-4.6
16,CC1CCN(S(=O)(=O)c2ccc(C(=O)NC3CCS(=O)(=O)C3)cc2)CC1 (stereo not shown),-5.94
17,COc1ccccc1C(=O)Nc1ccccc1N1CCN(C(=O)c2ccc(Cl)cc2)CC1,-82.1
18,Cc1cc(=O)oc2cc(OCC(=O)N3CCN(C(=O)C4COc5ccccc5O4)CC3)c(Cl)cc12 (stereo not shown),-48
19,CCOC(=O)C(NCCCCl)c1ccccc1 (stereo not shown),2.53
20,CCc1ccc(OCC(=O)N2CCN(CC(=O)Nc3ccccc3Cl)CC2)cc1,-80.7
21,CC(=O)N1CCCN(Cc2cn(-c3cccc(C)c3)nc2-c2cccc(F)c2)CC1,-16.9
22,CC(C)(Oc1ccc(Cl)cc1)C(=O)NCC(c1ccco1)N1CCCCC1 (stereo not shown),-20.2

row,SMILES,"hERG current change (%, negative = inhibition) at 10uM [%]"
1,COC(=O)C1=C[C@@H](C(=O)OC)[C@@H]2C3=C(C(=O)[C@]2(C)NC(=O)c2ccccc2)[C@H](C)n2c(=O)n(-c4ccccc4)c(=O)n2[C@@H]3C1,7.6
2,Nc1nnc(SCC(=O)NCCOc2ccccc2)s1,4.23
3,CC(C)Cn1c(SCC(=O)N2CC(=O)Nc3ccccc32)nc2ccccc21,4.27
4,CCOC(=O)c1sc2nc(CC(=O)OC)nc(NCCN(CC)CC)c2c1C,-62.7
5,Cc1cccc2cc(CN(Cc3cccnc3)C(=O)c3cccs3)c3nnnn3c12,26.1
6,C/C(=N\NC(=O)c1cccc(S(=O)(=O)N2CCOCC2)c1)c1ccc(C)cc1,-3.88
7,Cc1cccn2c(=O)c3cc(C(=O)NCC4CCCO4)c(=N)n(CC4CCCO4)c3nc12 (stereo not shown),-81.9
8,CC(C)CCN1CCC(n2nccc2NC(=O)C2CCOC2)CC1 (stereo not shown),15.3
9,CCOc1cc(C=C2C(=O)NC(=O)NC2=O)ccc1OS(=O)(=O)c1ccccc1,-18
10,O=C(CN(C(=O)c1csnn1)c1ccc(F)c(Cl)c1)NCc1ccc(F)cc1,7.3
11,CCOc1ccc(NC(=S)N(CCCN2CCCC2)Cc2cccn2Cc2ccc(Cl)cc2)cc1,-58.4
12,COc1ccc2oc(C(=O)NCc3ccco3)c(C)c2c1,8.36
13,CC1CCN(CC(=O)Nc2cccc(C(=O)Nc3cccc(C(F)(F)F)c3)c2)CC1,-37.3
14,Cc1ccc(OCC(O)Cn2c(N3CCOCC3)nc3c2c(=O)[nH]c(=O)n3C)cc1 (stereo not shown),-16.1
15,Cc1ccc(OCC(O)CN2CCOCC2)cc1 (stereo not shown),8.2
16,Cc1ccc(C(=O)c2cc([N+](=O)[O-])ccc2N2CC(C)OC(C)C2)cc1 (stereo not shown),-0.127
17,Clc1ccc(/C=N/N2CCN(Cc3ccccc3Cl)CC2)cc1,14.9
18,CC1Nc2ccccc2C(=O)N1NC(=O)c1ccc(Br)cc1 (stereo not shown),-9.66
19,CCCc1cc(=O)oc2c3c(cc(OCC(=O)NCCCn4ccnc4)c12)OC(C)(C)CC3,-73.9
20,O=C(NCCN1CCOCC1)c1cc(-c2ccccc2Cl)nc2ccccc12,-15
21,C(=C\c1ccncc1)/c1ccccc1,-10.6
22,c1ccc(-c2csc(N3CCN(c4ccccn4)CC3)n2)cc1,-1.09

row,SMILES,"hERG current change (%, negative = inhibition) at 10uM [%]"
1,COC(=O)c1ccc(OC)c(CSc2nnc(COc3ccccc3)o2)c1,-17.7
2,NC(=O)C1CCN(C(=O)c2cc3c(s2)CCCCC3)CC1,-6.51
3,CC(C)(C)n1nnnc1C(c1ccc(C(F)(F)F)cc1)N(Cc1ccc(F)cc1)Cc1ccco1 (stereo not shown),8.86
4,CCN1CCCC1CNCC(O)COc1ccc(C(C)(C)C)cc1C.O=C(O)C(=O)O (stereo not shown),-54.4
5,Cc1cc(C)c(NC(=S)N(CCCN2CCN(C)CC2)Cc2cccs2)c(C)c1,-43.9
6,O=S(=O)(Nc1ccc(-c2ccc3nncn3n2)cc1)c1cccc(F)c1,18.1
7,CCCOc1ccc(S(=O)(=O)N2CCOCC2)cc1[N+](=O)[O-],-57.8
8,COc1ccc(NC(=O)CCN2CCCC(C)C2)cc1 (stereo not shown),-23.2
9,COc1ccccc1CC(NC(C)=O)C(=O)NC1CCN(C(=O)Nc2ccccc2F)CC1 (stereo not shown),28.3
10,CC(Oc1ccc(F)cc1)C(=O)Nc1cc(S(=O)(=O)N2CCOCC2)ccc1N1CCCCC1 (stereo not shown),6.32
11,Cc1cc(C(=O)NC(C)CCc2ccccc2)ccc1[N+](=O)[O-] (stereo not shown),-29.5
12,COc1cc(CNCCCCO)ccc1OCc1ccccc1F.Cl,-14.2
13,O=C(c1cccc(Cl)c1)N1CCC(N2CCC(C(=O)N3CCCC3)CC2)CC1,-49.1
14,Oc1ccc(C[C@H]2CNCCN2CCc2cccc3ccccc23)cc1,-17.7
15,NC(CO)(CO)CO.O=C(c1ccccc1)c1ccc2n1CCC2C(=O)O (stereo not shown),-3.5
16,CCN(CC)CCOCCOC(=O)C(CC)(CC)c1ccccc1,-9.35
17,CCOC(=O)c1cnc2c(cnn2C)c1Oc1ccc(OC)cc1,-43
18,Cc1ccc(NC(=O)Cc2ccc(Cl)c(Cl)c2)cc1S(=O)(=O)N(C)C,7.88
19,CN(CCOc1ccc(Cl)cc1)C(=O)c1cc([N+](=O)[O-])ccc1N1CCOCC1,-66.7
